In PubChem BioAssay AID1825 (The Scripps Research Institute Molecular Screening Center, 2009):
Screen size: about 290,000 compounds; about 2,300 (0.79%) were called active. No stated cut-off is given here; in the data, active means inhibition above about 22%; inactive means the rest. Shown is part of a subset that was picked to be rich in actives.

Assay: IEC-6 cell viability reduction – luminescence, cytotoxicity control for KLF5 inhibitor project, primary screen (AID 1825);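 further: 0% = plate median of test compound wells and 100% = cytotoxic reference compound wells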
Details: IEC-6 cytotoxicity, at 5 µM, hits give high values

SMILES	inhibition
CN(c1ccccc1)c1ccc([N+](=O)[O-])c2nonc12	13.2% (inactive)
CCOP(=S)(OCC)C(O)CCCCCn1c(=O)c(F)cn(C2CCCO2)c1=O (stereo not given)	-1.2% (inactive)
COc1cc2nc(N3CCN(C(=O)[C@@H]4CCCO4)CC3)nc(N)c2cc1OC	-0.7% (inactive)
CC(=O)c1c(C)n(C(C)C)c2ccc(O)cc12	3.8% (inactive)
COc1ccc(-c2nn(CCC#N)cc2C(=O)O)cc1	-8.6% (inactive)
CCc1nc2ccccc2c(=O)n1-c1cccc(OC)c1	-0.6% (inactive)
O=c1c2ccccc2nc(/C=C/c2ccco2)n1-c1ccccc1O	-4.9% (inactive)
CC(=O)Nc1ccc(C(=O)C(Cc2ccccc2)N(C)C)cc1 (stereo not given)	-0.8% (inactive)
CCCCCCCCCCCCn1ccc(=N)cc1	78.8% (active)
COc1ccc(C(=O)CC2C(=O)N(C)C(=O)N(C)C2=O)cc1	2% (inactive)
COc1ccc(-c2nn(CCC#N)cc2C(=O)Nc2ccc(C(C)=O)cc2)cc1	-1.6% (inactive)
Cc1cc2ccccn2c1C(C[N+](=O)[O-])c1c(F)cccc1Cl (stereo not given)	47.4% (active)
COc1cccc(N2C(=O)NC(=O)/C(=C\c3ccc([N+](=O)[O-])s3)C2=O)c1	-9.9% (inactive)
CN(C)CC1Oc2ccccc2OC1(O)c1ccccc1 (stereo not given)	10.6% (inactive)
COc1cc(-n2c(=S)[nH]c3ccc(C)cc3c2=O)c(Cl)cc1Cl	27.3% (active)
Cc1nc2ccccc2c(=O)n1-c1ccc(Cl)cc1Cl	-4.8% (inactive)
COc1ccc(N2C(=O)/C(=C/c3ccco3)C(=O)NC2=S)cc1	-11.8% (inactive)
COc1cc(Cn2c(N)c(C(=O)NCc3ccco3)c3nc4ccccc4nc32)cc(OC)c1OC	7.4% (inactive)
CC1=CC(=Cc2sc3ccccc3[n+]2C)C=C(C)O1	25.9% (active)
CCOc1cccc(=NC2CCCCC2)c2c(C)[nH]c(C)c12	-11.4% (inactive)
